GPT2 inhibitor: GPT2 alanine aminotransferase inhibition | Potency, µM (top dose mostly 57.7 µM), most hits filed as inhibitors | Recombinant GPT2, coupled pyruvate oxidase/HRP Amplex Red fluorescence | 0.25% of 100,000 active | AID 1671188 | Q8TD30; note: nearly all actives have a fitted effect of over 60% in size
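Inhibition is scored from Amplex Red fluorescence generated when pyruvate oxidase and HRP act on pyruvate released by GPT2. Reactions contain 10ng/uL enzyme, 250uM a-KG and 2mM L-alanine and run 30 min at room temperature.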
hNpr1 antagonist: human Npr1 receptor antagonism. P16066. HEK293 hNpr1 GloSensor cGMP, ANP-stimulated luminescence. Potency, µM (top dose mostly 46.3 µM), actives largely listed as inhibitors. 1.6% of 76,000 active; calls by dose curve; note: nearly all actives have a fitted effect of over 60% in size
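Compound pre-incubated 30 min at room temperature on GloSensor-loaded HEK293 cells stably carrying hNpr1 and the pGS-40F cGMP biosensor. Stimulation uses hNppA at 0.1 nM final; luminescence is taken at baseline and 20 min post-agonist.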
Luciferase inh: blocks purified firefly luciferase enzyme activity | P08659 | purified P. pyralis luciferase, luminescence, biochemical | Potency, µM (titrated, usually from 115 µM), most hits filed as inhibitors | 2.5% of 76,000 active | AID 1347043; note: nearly all actives have a fitted effect of over 65% in size
Target sequence (P08659 whole entry, looked up): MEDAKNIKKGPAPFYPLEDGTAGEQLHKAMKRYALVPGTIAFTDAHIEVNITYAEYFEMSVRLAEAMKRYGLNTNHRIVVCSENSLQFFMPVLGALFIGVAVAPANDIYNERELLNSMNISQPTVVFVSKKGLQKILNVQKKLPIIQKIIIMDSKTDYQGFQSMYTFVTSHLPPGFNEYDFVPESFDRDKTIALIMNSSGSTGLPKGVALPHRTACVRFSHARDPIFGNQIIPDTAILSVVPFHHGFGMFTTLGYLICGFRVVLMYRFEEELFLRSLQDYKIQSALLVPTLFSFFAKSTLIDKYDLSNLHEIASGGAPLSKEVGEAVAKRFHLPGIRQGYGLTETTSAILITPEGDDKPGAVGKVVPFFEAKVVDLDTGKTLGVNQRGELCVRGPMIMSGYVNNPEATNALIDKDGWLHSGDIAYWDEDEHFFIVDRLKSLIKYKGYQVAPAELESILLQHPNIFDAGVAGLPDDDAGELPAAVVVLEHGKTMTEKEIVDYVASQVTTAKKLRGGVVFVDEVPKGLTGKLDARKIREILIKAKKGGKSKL
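Purified 10nM P. pyralis luciferase with 10uM D-luciferin and 10uM ATP in 50mM Tris acetate pH 7.5, 10mM Mg acetate, 0.01% Tween-20, 0.05% BSA. qHTS titration; luminescence read by CCD imager.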
3T3 cytotox: NIH 3T3 cell cytotoxicity. AID 1345082. Potency, µM (series often up to 96.7 µM), hits mostly inhibitors. NIH 3T3 viability, CellTiter-Glo ATP luminescence, 48-72 h. 4.3% of 94,000 active; note: nearly all actives have a fitted effect of over 55% in size
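Luminescent ATP readout (CellTiter-Glo, 10 min RT) after 48 or 72 hr compound exposure of NIH 3T3 cells seeded at 400 cells/well in 1536-well format; quantitative HTS.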
HEK293 tox: HEK 293 cell cytotoxicity; HEK 293 viability, ATP luminescence (CellTiter-Glo), 48-72 h; Potency, µM (top dose mostly 115 µM), most hits filed as inhibitors; 6.6% of 94,000 active; AID 1345083; note: nearly all actives have a fitted effect of over 60% in size
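qHTS cytotoxicity; HEK 293, 250 cells/well; compound pinned; 48 or 72 hr, 37 degree Celsius, 5% CO2, 95% humidity; CellTiter-Glo, 10 min RT; luminescence (ATP).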
Each line names hits and unclear results; the compound was inactive in the other large screens. This is a sample that favours compounds with a hit; in the whole collection about 10% have one here. Unless noted, calls come from the whole dose curve; as a rule, active = well fitted curve in the direction sought with a large enough effect; inconclusive = small, poorly fitted or top-dose-only effect, or another doubt; inactive = no such curve, though single readings can be large; an effect the other way counts as inactive or inconclusive.

CC1=C[C@@H](CC#N)[C@H](C(C)C)C[C@H]1CC(=O)NCc1ccc(F)cc1	3T3 cytotox inconclusive, HEK293 tox 89µM
CC1(c2ccccc2)N(Cc2ccccc2)C(=O)OC12CCN(c1cccnc1)CC2 (stereo unspecified)	3T3 cytotox 89µM, HEK293 tox 71µM
CN(C)CCN(C)C(=O)c1cc(-c2ccccc2F)cc2c1OCCN2Cc1cccnc1	3T3 cytotox inconclusive, HEK293 tox 79µM
COc1ccc(N2CCN(c3nc(C(=O)NCc4ccc(F)cc4F)cs3)CC2)cc1	GPT2 inhibitor inconclusive, hNpr1 antagonist inconclusive, 3T3 cytotox inconclusive, HEK293 tox 35µM
CCN1C(=O)CN(C(=O)c2ccsc2)CC12CCOCC2	GPT2 inhibitor inconclusive (no result: hNpr1 antagonist, Luciferase inh)
O=C(CCCc1ccccc1)N1CC(CO)C2(CCNCC2)C1 (stereo unspecified)	none (no result: hNpr1 antagonist, Luciferase inh)
CCOCCNC(=O)C1CCCN(Cc2cccc(-c3ccccc3OC)c2)C1 (stereo unspecified)	3T3 cytotox inconclusive, HEK293 tox 39.8µM (no result: hNpr1 antagonist, Luciferase inh)
Fc1ccc(Nc2cnc3ccc(-c4ccccc4)nn23)cc1	3T3 cytotox 79.4µM, HEK293 tox 100µM
CC1(c2cccnc2)N(CC2CC2)C(=O)OC12CCN(C(=O)c1ccc(Oc3ccccc3)cc1)CC2 (stereo unspecified)	3T3 cytotox inconclusive, HEK293 tox inconclusive
CNC(=O)c1cc(-c2cccnc2)cc2c1OCCN2Cc1cccnc1	3T3 cytotox inconclusive
CC(C)NC(=O)c1nc2sccn2c1-c1ccccc1	none (no result: hNpr1 antagonist, Luciferase inh)
O=C(c1ccc[nH]c1=O)N1CCC(n2cc(-c3nc(-c4ccccc4)no3)nn2)CC1	Luciferase inh inconclusive
O=C(NC1CCCC1)NC1CCCN(c2ccc3nnc(-c4ccccc4)n3n2)C1 (stereo unspecified)	none (no result: GPT2 inhibitor, hNpr1 antagonist, Luciferase inh)
COc1ccccc1Nc1ccnc(N2CCCC2C(=O)NC2CC2)n1 (stereo unspecified)	none (no result: hNpr1 antagonist, Luciferase inh)
COc1ccccc1C(=O)N1CCC2(CC1)CC(=O)Nc1ccccc1O2	GPT2 inhibitor inconclusive, HEK293 tox 45µM
CN(C)CCNC(=O)c1nc(-c2ccc(N3CCN(C)CC3)cc2)cc2c1ccn2C	Luciferase inh inconclusive, 3T3 cytotox 7.9µM, HEK293 tox inconclusive
COc1ccccc1Cn1c(=O)c(C(=O)N2CCN(C(=O)Cc3ccc(F)cc3)CC2)nc2cccnc21	3T3 cytotox inconclusive, HEK293 tox inconclusive (no result: hNpr1 antagonist, Luciferase inh)
c1cncc(-c2cc(-c3cccc(N4CCOCC4)c3)cn3cncc23)c1	3T3 cytotox inconclusive, HEK293 tox inconclusive
Cc1noc(C)c1[S+](=O)([O-])N1CCCC(c2nn(-c3ccccn3)c(=O)[nH]2)C1 (stereo unspecified)	none (no result: hNpr1 antagonist, Luciferase inh)
CN1CCC(NC(=O)C(C)(C)Oc2nn(Cc3cccc(Cl)c3)c3ccccc23)CC1	3T3 cytotox 32µM, HEK293 tox 40µM
Cc1nn(-c2ccc(C(C)C)cc2)c(C)c1[C@@H]1C=C[C@@H](NCc2ccc(F)cc2)C1	hNpr1 antagonist inconclusive, Luciferase inh 22µM, 3T3 cytotox 7.1µM, HEK293 tox 8.9µM
COc1ccc(Nc2ccnc(N3CCCC(C(=O)NCCc4ccccc4F)C3)n2)cc1 (stereo unspecified)	3T3 cytotox inconclusive, HEK293 tox 22µM (no result: hNpr1 antagonist, Luciferase inh)
O=C1CCN(C(=O)c2ccco2)CCCC(c2nc(-c3ccccc3)no2)CCN1 (stereo unspecified)	Luciferase inh 28µM
O=[S+]([O-])(c1ccc(C(F)(F)F)cc1)N1CCC2(CC1)CC(c1cccc(C(F)(F)F)c1)=NO2	HEK293 tox inconclusive (no result: GPT2 inhibitor, hNpr1 antagonist, Luciferase inh)
COc1ccc(C(=O)N2CCC3(CC2)N=C(c2ccc(C)cc2)NO3)cc1F	hNpr1 antagonist inconclusive, Luciferase inh inconclusive
O=C(Nc1ccc2c(c1)CN(Cc1ccccc1F)C(=O)CO2)c1ccc(Cl)cc1	Luciferase inh inconclusive, 3T3 cytotox inconclusive, HEK293 tox 39.8µM
COc1cc(CCc2cc(NC(=O)c3ccc(N4CC(C)NC(C)C4)cc3)n[nH]2)cc(OC)c1 (stereo unspecified)	none (no result: hNpr1 antagonist, Luciferase inh, 3T3 cytotox, HEK293 tox)
CC1(c2cccnc2)N(CC2CC2)C(=O)OC12CCN(C(=O)c1cccc(O)c1)CC2 (stereo unspecified)	3T3 cytotox 35µM
c1ccc(NCC2CN(Cc3ccccn3)CC23CN(c2ccccc2)C3)cc1 (stereo unspecified)	3T3 cytotox inconclusive, HEK293 tox 79µM
O=C(Nc1ccccc1F)N1CC2CCC(C1)N2Cc1ccc(Cl)cc1	3T3 cytotox inconclusive, HEK293 tox inconclusive (no result: hNpr1 antagonist, Luciferase inh)
COCCn1c(=O)c(C(=O)N2CCN(C(=O)c3cccc(Cl)c3)CC2)nc2cccnc21	none (no result: hNpr1 antagonist, Luciferase inh)
OCC1(CN2CCCC2)CCN(Cc2ccc3ccccc3c2)CC1	3T3 cytotox 40µM, HEK293 tox 40µM
COc1ccc(Cn2c(=O)c(C(=O)N3CCC(C#N)CC3)nc3cccnc32)cc1	none (no result: hNpr1 antagonist, Luciferase inh)
Cc1cccc(-c2cccc(NC(=O)C3CCCN(C(=O)c4cccc(C)n4)C3)c2)c1 (stereo unspecified)	Luciferase inh 25µM, 3T3 cytotox inconclusive, HEK293 tox inconclusive
COc1cccc(-c2ccc(CN3CCCC3C(=O)NCc3ccccc3)cc2)c1 (stereo unspecified)	GPT2 inhibitor inconclusive, 3T3 cytotox 40µM, HEK293 tox 40µM (no result: hNpr1 antagonist, Luciferase inh)
COc1ccc(Nc2ccnc(N3CCCC(C(=O)NCCc4ccccc4)C3)n2)cc1 (stereo unspecified)	3T3 cytotox inconclusive, HEK293 tox inconclusive (no result: hNpr1 antagonist, Luciferase inh)
CC1=C[C@@H](CN2CCN(C)CC2)[C@H](C(C)C)C[C@H]1Cc1nnc(-c2ccc(N(C)C)cc2)o1	3T3 cytotox 40µM, HEK293 tox 22µM
CC1(c2ccccc2)N(Cc2ncccn2)C(=O)OC12CCN(C(=O)c1ccc(Oc3ccccc3)cc1)CC2 (stereo unspecified)	3T3 cytotox 40µM, HEK293 tox 40µM
COc1cccc(C(=O)N2CCCN(c3ccnc4ccnn34)CC2)c1	none (no result: hNpr1 antagonist, Luciferase inh)
O=C(Cc1ccc(F)cc1)N1CCC2(CC1)CC(c1cccc(C(F)(F)F)c1)=NO2	3T3 cytotox 40µM, HEK293 tox 50µM (no result: GPT2 inhibitor, hNpr1 antagonist, Luciferase inh)
O=C(O)c1cc(N(Cc2ccc(C3CCCCC3)cc2)C(=O)c2ccc(Oc3ccccc3)cc2)ccc1O	none (no result: hNpr1 antagonist, Luciferase inh, 3T3 cytotox, HEK293 tox)
Cc1cc(=O)n(CC(=O)Nc2cc(Cl)ccc2C)c(N2CCC(C)CC2)n1	hNpr1 antagonist inconclusive, 3T3 cytotox 35µM, HEK293 tox 35µM
Cc1ccc(CN2CCCC(c3nc(-c4cccnc4)no3)CCNC(=O)CC2)s1 (stereo unspecified)	3T3 cytotox inconclusive, HEK293 tox 89µM
Cc1ccc(Nc2ccnc(N3CCCC(C(=O)NCc4ccccc4F)C3)n2)cc1 (stereo unspecified)	3T3 cytotox 14µM, HEK293 tox 10µM (no result: hNpr1 antagonist, Luciferase inh)
Cc1cc(=O)n(CC(=O)Nc2ccc(Br)cc2F)c(N2CCC(C)CC2)n1	3T3 cytotox 16µM, HEK293 tox inconclusive
